This is a sample that favours compounds with a hit; in the whole collection about 1.2% have one here.
gsp ag: agonists of gsp mutant (McCune-Albright syndrome). Potency, µM (top dose mostly 76.9 µM), for inactives: at the highest dose activation (cAMP increase), most hits filed as activators. 0.13% of 340,000 active. gsp mutant cells, cAMP HTRF, 30 min; active means well fitted activation curve with a large enough effect; inconclusive means small, poorly fitted or top-dose-only effect, or another doubt; inactive means no such curve, though single readings can be large or run the other way; cell line not stated here;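 further: phosphodiesterase inhibitor Ro 20-1724 added with compounds to block cAMP breakdown; potency means the concentration at half of the fitted maximal effect; nearly all actives have a fitted effect of over 60% in size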
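Cells stably selected in G418 were plated at 2000/well, grown 16-24 hr, then given compounds in DMSO with the PDE inhibitor […] (300 uM solution added) for 30 min at 37C; cAMP was read by HTRF.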
RXFP1 antagonist: antagonists of human relaxin receptor RXFP1; 0.59% of 350,000 active; activity change, negative = inhibition, % at 57.5 µM; AID 1259400; HEK293-RXFP1, relaxin-stimulated cAMP HTRF, 30 min; hits give low values;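 active means activity change of -60% or lower, but not beyond a set lower limit; inconclusive means change between -60% and -40%, or beyond the set limit; inactive means change above -40%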; further: on the % scale 0 is the no-effect control and ±100 the full control effect
Akt phos inh: Akt phosphorylation inhibition | Neuro2A IGF-stimulated pAkt S473 HTRF, 20 min; hits give low values | activity change, % for hits at 50 µM | 0.32% of 360,000 active; in the data active means activity change below about -80%; inconclusive means mostly about -51% to -80%; further: on the % scale 0 is the no-effect control and ±100 the full control effect
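Neuro2A cells (4,500/well, DMEM with 0.5% FBS) were treated with compound at a single 50 µM final concentration, stimulated with 6 nM IGF for 20 min at 37 °C, and lysed. Phospho-Akt Ser473 was read by HTRF as 665/615 ratio ×10^4.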
RXFP1 agonist: activates the human relaxin receptor RXFP1; Q9HBX9; HEK293T-RXFP1 cAMP TR-FRET, 30 min; response scale: percent of porcine relaxin response, buffer zero; Potency, µM (series often up to 57.5 µM), for the others: at the highest dose activation, hits mostly activators; 0.3% of 370,000 active; AID 2676; active means well fitted activation curve with a large enough effect; inconclusive means small, poorly fitted or top-dose-only effect; further: potency means the concentration at half of the fitted maximal effect; on the % scale 0 is the no-effect control and ±100 the full control effect; nearly all actives have a fitted effect of over 60% in size
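cAMP rise read by TR-FRET after 30 min, 37C compound exposure (up to 58 uM) in RXFP1-transfected HEK293 cells with Ro 20174 present. EC50 from Hill-equation fits, with 29 nM porcine relaxin as 100% and buffer as basal.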
gsp antagonist: antagonizes gsp, the McCune-Albright syndrome mutation; gsp-mutant cells, cAMP HTRF, 30 min; Potency, µM (titrated, usually from 76.9 µM), for the others: top-dose activity change, negative = inhibition, actives largely listed as inhibitors; 0.4% of 340,000 active; calls by dose curve; cell line not stated here;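 further: intracellular cAMP measured with PDE inhibitor Ro 20-1724 present during compound exposure; potency means the concentration at half of the fitted maximal effect; on the % scale 0 is the no-effect control and ±100 the full control effect; nearly all actives have a fitted effect of over 65% in size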
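G418-selected cells were plated in DMEM/10% FBS for 16-24 h at 37C, then treated with compounds plus the PDE inhibitor […] (300 uM solution added) for 30 min at 37C. Intracellular cAMP was measured by HTRF after 30 min lysis at room temperature.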
* = called active by the depositor; i = inactive; u = inconclusive; x = not tested or not shown; [ ] = remark or other dose.

SMILES	gsp ag	RXFP1 antagonist	Akt phos inh	RXFP1 agonist	gsp antagonist
CCOC(=O)C(C(=O)OCC)N(C#N)c1nc(OC)nc(N(C)C)n1	-32.7%	8.1	-112.7%*	2.0%	-0.9%
c1ccc(CCNc2nc(-c3ccccc3)cs2)cc1	x	-36.5	x	x	x
O=C(Cc1ccc(Br)c2ccccc12)N/N=C/c1ccccn1	-15.1%[15.4 µM]	u	i	-2.4%	25.1µM*
CC(C)(C)c1ccc(C(=O)Nc2onc3c2CCCC3)cc1	x	-60.4*	x	-1.4%	x
CN(C(=O)c1cc(S(=O)(=O)N2CCc3ccccc32)cn1C)C1CCCCC1	-19.0%	-103.4*	i	-0.1%	-11.4%
COc1ccc(CNC(=O)CSc2nc(-c3ccc(OC)c(OC)c3)cc(C(F)(F)F)n2)cc1	x	x	x	13.2%	x
Cc1cnc(NS(=O)(=O)c2ccc(N)cc2)nc1	x	15.4	x	x	x
COc1cnn(-c2ccc(Br)cc2)c(=O)c1SCc1ccccc1	-8.0%	x	i	-7.4%	u
Cc1c(C#N)c2ncn(Cc3ccccn3)c(=O)c2n1-c1ccccc1	10.5%	6.8	i	1.8%	28.2µM*
Cc1ccc(S(=O)(=O)NCCC(=O)N2CCN(S(=O)(=O)c3cccc(F)c3)CC2)cc1C	18.5%[15.4 µM]	-67.0*	i	0.1%	-20.2%
Cc1ccc(/C=C2/SC(=S)N(c3ccc(S(=O)(=O)Nc4nccs4)cc3)C2=O)cc1	1.9%[15.4 µM]	-66.5*	i	22.5%	31.6µM*
CCc1nnc(NC(=O)c2nc(S(=O)(=O)Cc3ccccc3)ncc2Cl)s1	5.9%[15.4 µM]	-9.5	i	-1.6%	u
O=C(COC(=O)CNS(=O)(=O)c1cc(C(F)(F)F)ccc1Cl)NC1CC1	26.2%	5.2	i	x	-3.7%
CCC(C(=O)Nc1ccccc1N1CCCC1)c1ccccc1 (configuration not stated)	-38.1%	-68.1*	i	-0.2%	-28.7%
Nc1nc2ccc([N+](=O)[O-])cc2s1	x	-18.2	x	x	x
S=c1[nH]c2cnc(Cl)nc2[nH]1	u	-1.5	i	x	4.2%
COc1ccc(C(=O)Nc2ccccc2C(=O)O)cc1NC(=O)C(c1ccccc1)c1ccccc1	-1.7%	-24.2	i	0.5%	39.8µM*
O=C(Nc1ccc(F)cc1F)c1cc2c(=O)n3ccccc3nc2s1	x	5.5	x	25.8%	x
CCCCn1c(SCC(=O)c2ccc(OC)c(OC)c2)nc2cc(S(N)(=O)=O)ccc21	-26.4%	-74.6*	i	2.8%	8.7%
O=[N+]([O-])c1c(NCCCO)cc(Sc2nc3ccccc3s2)c2nonc12	-10.4%	-73.2*	i	-1.1%	8.8%
COc1ccccc1NC(=O)CSC1=Nc2ccccc2C2=NC(Cc3ccccc3)C(=O)N12 (configuration not stated)	x	3.2	x	2.3%	x
O=C(CSc1nc2ccsc2c(=O)n1Cc1ccccc1F)NCc1ccccc1Cl	x	-30.8	x	1.1%	x
COCCn1c(N)c(NCc2ccccc2)c(=O)n(CC(=O)Nc2cc(C)ccc2C)c1=O	-36.4%	-0.1	-108.1%*	4.0%	1.7%
Cc1ccc(-n2cc(C(=O)c3ccc(F)cc3)nn2)cc1Cl	-34.0%	-10.6	-120.8%*	16.0%	7.8%[15.4 µM]
CC(=O)c1cc2ccccc2s1	x	14.1	x	x	x
SMILES	gsp ag	RXFP1 antagonist	Akt phos inh	RXFP1 agonist	gsp antagonist
CCCSc1cc(NCCOC(C)=O)c([N+](=O)[O-])c2nonc12	2.5%[15.4 µM]	-5.4	i	6.0%	-6.5%
COc1ccc(OCC(=O)NC(=S)Nc2ccc3c4c(cccc24)CC3)cc1	u	12.8	i	20µM*	16.1%
NC(=O)c1nsc(C(=O)N(Cc2ccco2)C(C(=O)NCc2ccccc2)c2ccc(O)cc2)c1N (configuration not stated)	7.4%	-4.2	i	-1.0%	11.2µM*
COc1ccc(NC(=O)c2cccc(N3CCCS3(=O)=O)c2)c(OC)c1	x	-10.9	x	2.7%	x
Cc1ccc(-n2c(=S)[nH]c3sc4c(c3c2=O)CCC4)cc1	54.7%[15.4 µM]	-0.6	i	12.6µM*	12.3%
O=C1S/C(=C\C=C\c2ccco2)C(=O)N1c1ccc(O)cc1	17.9%	-62.9*	i	-0.1%	u
